From PubChem BioAssay (NCI)
This is part of a sample that, as a whole, favours compounds with a hit. Of some 83,000 tested, about 20% had one in any assay.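 Activity criterion: percent growth below 10, measured after cells in 96-well plates were exposed to a single compound concentration for 48 hours.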 Values without a mark were called inactive. Calls of active or inactive are those of the source.

test system: HL-60(TB) leukemia; test: NCI-60 one-dose screen, 48 h (100 = growth as untreated, 0 = no growth, -100 = all killed); conditions: 10 µM unless noted

| SMILES | growth |
| --- | --- |
| OCc1cnccc1NCCCOc1ccccc1 | 89.4% |
| CC(C(=O)O)N1C(N)=NNC1c1ccccc1O (centres undefined) | 92.8% |
| COc1ccc(-c2cs/c(=N\N=C\c3ccc(O)cc3O)n2/N=C/c2ccc(O)cc2O)cc1 | -32.6% (active) |
| CC(C)(C)NCCC(O)c1cc(C(F)(F)F)nc2c(C(F)(F)F)cccc12 (centres undefined) | 73.5% |
